Reference: PubChem BioAssay
Values without a mark were called inactive. Calls of active or inactive are those of the source. Unless noted, no stated cut-off is given here; in the data, active means inhibition above about 28%; inactive means the rest.

Columns and labels:
[1] = StAR promoter reporter inhibitors, counter-screen for LRH-1 inverse agonist project, cell-based, luminescence, high throughput (AID 651611); settings: StAR promoter luciferase reporter counterscreen, at 3.6 µM, hits give high values
[2] = biological target: Nuclear receptor subfamily 5 group A member 2 (Homo sapiens) (UniProt O00482); assay: NR5A2 activity suppression in reporter cells – cell-based, luminescence, confirmation (AID 651613; in the data active means inhibition above about 42%;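 further: HEK293T cells co-transfected with LRH-1 and StAR promoter luciferase reporter; 0% = vehicle wells and 100% = parental cells lacking receptor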); settings: cell-based LRH-1 luciferase reporter, inverse agonism; at 3.6 µM; hits give high values
Nuclear receptor subfamily 5 group A member 2 (Homo sapiens), sequence (O00482 whole entry, looked up): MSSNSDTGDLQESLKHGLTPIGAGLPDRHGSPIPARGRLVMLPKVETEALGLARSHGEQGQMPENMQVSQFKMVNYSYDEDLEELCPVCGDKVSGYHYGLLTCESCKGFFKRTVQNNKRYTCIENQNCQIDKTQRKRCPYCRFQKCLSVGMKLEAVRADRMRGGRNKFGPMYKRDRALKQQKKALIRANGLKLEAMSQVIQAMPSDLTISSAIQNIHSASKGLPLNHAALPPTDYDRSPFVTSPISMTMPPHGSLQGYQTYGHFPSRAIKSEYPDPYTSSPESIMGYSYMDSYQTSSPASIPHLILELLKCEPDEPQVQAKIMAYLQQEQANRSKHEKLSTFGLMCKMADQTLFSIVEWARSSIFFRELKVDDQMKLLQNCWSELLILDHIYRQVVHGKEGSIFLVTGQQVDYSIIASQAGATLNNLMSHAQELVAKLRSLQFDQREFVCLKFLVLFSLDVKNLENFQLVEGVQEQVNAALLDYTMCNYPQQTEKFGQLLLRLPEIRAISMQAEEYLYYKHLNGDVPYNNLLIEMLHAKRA

[3] = biological target: Steroidogenic factor 1 (Homo sapiens) (UniProt Q13285); assay: inverse agonism at SF1 nuclear receptor – cell-based, luminescence, high throughput, counter-screen for LRH-1 inverse agonist project (AID 651614; in the data active means inhibition above about 44%;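 further: cells cotransfected with StAR promoter reporter and SF1 expression vector; 0% = vehicle on cells with receptor and 100% = vehicle on cells lacking receptor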); settings: cell-based SF1 luciferase reporter, at 3.6 µM, hits give high values
Steroidogenic factor 1 (Homo sapiens), sequence (Q13285 whole entry, looked up, the tested form may be a part): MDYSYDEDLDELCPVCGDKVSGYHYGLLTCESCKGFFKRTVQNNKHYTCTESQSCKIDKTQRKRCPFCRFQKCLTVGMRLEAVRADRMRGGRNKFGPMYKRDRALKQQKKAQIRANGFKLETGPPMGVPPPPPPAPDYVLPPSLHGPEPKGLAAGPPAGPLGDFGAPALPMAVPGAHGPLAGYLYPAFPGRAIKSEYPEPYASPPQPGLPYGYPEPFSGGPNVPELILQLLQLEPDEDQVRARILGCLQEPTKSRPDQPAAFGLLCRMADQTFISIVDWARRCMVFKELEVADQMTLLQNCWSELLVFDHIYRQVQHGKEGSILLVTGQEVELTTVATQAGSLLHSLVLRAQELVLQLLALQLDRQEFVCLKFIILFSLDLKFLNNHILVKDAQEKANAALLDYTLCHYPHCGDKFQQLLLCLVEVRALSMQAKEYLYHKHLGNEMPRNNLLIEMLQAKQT

[4] = compounds suppressing VP16-driven luciferase signal – cell-based, luminescence, high throughput, counter-screen for LRH-1 inverse agonist project (AID 651615; in the data active means inhibition above about 33%); settings: Gal4-VP16 luciferase reporter cells, at 3.6 µM, hits give high values

Row | SMILES | inhibition [1] | inhibition [2] | inhibition [3] | inhibition [4]
1 | CC(=O)Nc1ccc(NC(=O)CSc2nc3nc(-c4cccs4)cc(C(F)(F)F)c3c(=O)[nH]2)cc1 | 8.21% | 54.2% (active) | 49.2% (active) | -4.54%
2 | COc1ccccc1NC(=O)c1ccc(NC(=O)CSc2nnnn2C)cc1 | 4.14% | 59% (active) | 55.5% (active) | -1.96%
3 | Clc1ccccc1-c1nnc2sc(-c3ccc(Br)o3)nn12 | 5.07% | 43.5% (active) | 54.5% (active) | -2.86%
4 | CCOC(=O)c1cccc(C2=CC(=O)CC(C)(C)C2)c1 | 1.21% | 46.3% (active) | 48.8% (active) | -12%
5 | CN(C)C(=O)Cn1c(SCC(=O)Nc2ccc3c(c2)OCO3)nc2ccccc21 | -0.98% | 22.2% | 28.2% | -0.46%
6 | COc1ccc2c(c1)c[n+](C)c1c3cc(OC)c(OC)cc3ccc21 | 12.1% | 58.3% (active) | 56.5% (active) | 68.9% (active)
7 | Cc1[nH][nH]c(=O)c1N=Nc1ccc(S(N)(=O)=O)cc1 | 20.7% | 52.1% (active) | 51.5% (active) | 6.39%
8 | CC1(C(=O)NCc2ccc3c(c2)OCO3)CCN1C(=O)Cc1ccc(Cl)cc1Cl (stereo unspecified) | 7.73% | 56.5% (active) | 47% (active) | -2.52%
9 | COc1cc(-c2noc(C)c2-c2ccc(N(C)C)nc2)cc(OC)c1OC | 58.7% (active) | 53% (active) | 63.2% (active) | -0.05%
10 | COc1cc(-c2noc(C)c2/C=C/c2ccc(N)cc2)cc(OC)c1OC | 64.6% (active) | 38.5% | 55.2% (active) | -29.3%
11 | COc1cccc2c1C1COC3C4CC(C(=O)O)C(C(C2)N13)N4C (stereo unspecified) | 29.8% (active) | 45.4% (active) | 72.3% (active) | -10.2%
12 | Cn1c(CN2CCN(c3ccc(Cl)cc3)CC2)nc2ccccc21 | 5.45% | 32.9% | 52.9% (active) | -6.14%
13 | COc1cc2c(cc1OC)CN(C(=O)Cn1ccccc1=O)CC2 | 16.3% | 56.6% (active) | 57.1% (active) | 6.2%
14 | CC(=O)Nc1ccc(N=c2cc([N+](=O)[O-])cc(Cl)n2O)cc1 | 14.3% | 59.6% (active) | 57.8% (active) | -3.98%
15 | CC1CCCC(C)N1C(=O)COC(=O)CCC1CCCC1 (stereo unspecified) | 3.25% | 51.2% (active) | 52.9% (active) | 2.94%
16 | CCOC(=O)CCCc1ccc(/C(C)=N/NC(N)=S)cc1 | 21.6% | 62.4% (active) | 68.6% (active) | 26.4%
17 | Cc1cc2oc(=O)cc(-c3ccccc3)c2c(C)c1-c1ccc(C#N)cc1 | 4.09% | 69% (active) | 62.7% (active) | 13.8%
18 | COc1cccc(C2c3cc4c(cc3OC(N3CCOCC3)C2C)OCO4)c1O (stereo unspecified) | 11.7% | 51.8% (active) | 45.3% (active) | 21.4%
19 | COc1ccc(NC(=O)CSc2ncnc3c2cnn3Cc2ccccc2)cc1 | 16.1% | 49.6% (active) | 62.2% (active) | 2.38%
20 | O=C1c2ccccc2-n2c1nc1ccccc1c2=O | 41.1% (active) | 66.7% (active) | 57.8% (active) | 51% (active)
21 | O=C(Nc1cccc(S(=O)(=O)Nc2ccc(Cl)cc2)c1)c1ccc(Cl)nc1 | 41.3% (active) | 65% (active) | 63.3% (active) | 56.9% (active)
22 | C=CCNc1nc2c(c(=O)n(C)c(=O)n2C)n1CCCCCC | 28.9% (active) | 73% (active) | 54.9% (active) | 47.2% (active)
23 | COc1ccc(CCNC(=O)c2ccccc2NC(=O)CN2CCN(c3ccccc3O)CC2)cc1 | 33.3% (active) | 48% (active) | 50.4% (active) | -22.9%
24 | Cc1sc2ncnc(NCCc3ccc(S(N)(=O)=O)cc3)c2c1C | 14.7% | 53% (active) | 54.6% (active) | 50% (active)
25 | O=C(COC(=O)c1cccc(O)c1)Nc1ccc(N2CCOCC2)cc1 | 13.6% | 54.3% (active) | 54.6% (active) | -6.64%
26 | COc1cc(OC)cc(-c2oc3cccnc3c2C#CCCO)c1 | 2.16% | 60.8% (active) | 54.2% (active) | -0.7%
27 | Cc1ccc(N2C(=O)C(Cl)=C(N3CCN(C)CC3)C2=O)c(C)c1 | 13.1% | 50.3% (active) | 39% | -9.83%

Row | SMILES | inhibition [1] | inhibition [2] | inhibition [3] | inhibition [4]
28 | O=C(CSc1n[nH]c(-c2ccccc2)n1)Nc1ccc(N2CCOCC2)cc1 | 1.99% | 56.6% (active) | 49% (active) | -15.3%
29 | COc1cc(NC(=O)Cn2ccsc2=N)c(C)cc1[N+](=O)[O-] | 11.8% | 49.5% (active) | 58% (active) | -0.82%
30 | CCc1cc(=O)oc2c(C)c(OCC(=O)NCCCN3CCOCC3)ccc12 | 3.94% | 48.7% (active) | 42.6% | 2.03%
31 | COc1cc(NCCCCCCN)c2ncccc2c1OC | 22.3% | 49% (active) | 43.6% (active) | -3%
32 | O=C(c1cc(COc2cccc3cnccc23)on1)N1CCCC(CCCO)C1 (stereo unspecified) | 35.4% (active) | 66.4% (active) | 70.5% (active) | 63.5% (active)
33 | CCC(c1nnnn1-c1c(C)cccc1C)N1CCN(c2ccc(C(F)(F)F)cc2[N+](=O)[O-])CC1 (stereo unspecified) | 7.27% | 18.6% | 5.25% | 10%
34 | O=[N+]([O-])c1ccc(/C=N/Nc2ccnc3cc(Cl)ccc23)o1 | -10.6% | 44% (active) | 40% | -10.5%
35 | O=C(COc1ccc(C(=O)c2ccccc2)cc1)NCc1ccc(F)cc1 | 19.9% | 28.7% | 37.9% | 30.4%
36 | Cn1ncc(Cl)c1C(=O)NCc1ccc2c(c1)OCO2 | -2.54% | 45.4% (active) | 50.1% (active) | 15.7%
37 | Cc1ccc(CNC(=O)c2ccc([N+](=O)[O-])o2)cc1 | 16.4% | 57% (active) | 60.8% (active) | -5.02%
38 | Cc1cccc(NC(=O)CSc2nnc([C@@H]3CCCN3C(=O)OC(C)(C)C)o2)c1C | 33.4% (active) | 66.2% (active) | 73.5% (active) | -39.9%
39 | O=C(COC(=O)C1CC(=O)N(Cc2ccccc2)C1)Nc1ccc2c(c1)OCO2 (stereo unspecified) | 6.45% | 50.9% (active) | 54.8% (active) | -9.97%
40 | COc1cc(-c2cnc3c(NC=O)cc(-c4cccc(NC(C)=O)c4)cn23)cc(OC)c1OC | 62.9% (active) | 74.9% (active) | 71.5% (active) | -23.8%
41 | COc1ccc(OCCNC(=O)c2ccccc2OCC(=O)Nc2ccc(NC(C)=O)cc2)cc1 | 16% | 49.8% (active) | 52.4% (active) | 0%
42 | CC(=O)Nc1ncc(Cc2cc(Cl)ccc2Cl)s1 | 11.1% | 50.2% (active) | 46.7% (active) | 2.54%
43 | COC(=O)c1ccc(NC(=O)CSc2nc3ncccc3[nH]2)cc1 | -4.1% | 50.8% (active) | 52.6% (active) | -13.4%
44 | O=C(CSc1ncn[nH]1)Nc1ccc(Cl)c(Cl)c1 | 18.4% | 45.2% (active) | 39% | 20.6%
45 | Cc1ccc2cccc(OCC(=O)NCCC3=CCCCC3)c2n1 | 8.76% | 61.1% (active) | 58.1% (active) | -3.55%
46 | OCCCNc1c2ccccc2nc2ccccc12 | 13.1% | 107% (active) | 56.7% (active) | 96.4% (active)
47 | Cc1ccc(C)c(NC(=O)CSc2nnc(CCNC(=O)OC(C)(C)C)o2)c1 | 20.9% | 59.2% (active) | 59.8% (active) | -2.78%
48 | COc1ccc(NC(=O)C2=CC(c3ccc(OC)c(OC)c3)=NS(=O)(=O)N2C)cc1 | 1.44% | 56.3% (active) | 49.4% (active) | 18.4%
49 | O=C(Nc1ccc(N2CCN(C(=O)c3ccccc3)CC2)cc1)c1ccc([N+](=O)[O-])o1 | 22.4% | 64.8% (active) | 66.6% (active) | -9.49%
50 | COC(=O)c1ccc(NC(=O)CSc2nncn2-c2cccnc2)cc1 | -6.12% | 44.6% (active) | 34.3% | 0.63%
51 | CC(C)CC1(C)NC(=O)N(CC(=O)Nc2ccc3c(c2)OCCO3)C1=O (stereo unspecified) | 16.7% | 54.2% (active) | 53% (active) | 7.91%
52 | Cc1cc(C)c2c(N)c3cccc(C)c3nc2n1 | 30.8% (active) | 105% (active) | 45.8% (active) | 89% (active)
53 | COc1cccc(C=Nc2ccc3c(c2)OCCO3)c1O | -5.52% | -12% | -7.99% | -25.9%
54 | CCN(CC)S(=O)(=O)c1cccc(NC(=O)CNc2cccc(S(=O)(=O)N3CCCC3)c2)c1 | 26.7% | 64.4% (active) | 59.8% (active) | 49.5% (active)
